In PubChem BioAssay (EPA / NIEHS):
Records with an inconclusive call do not appear. The source made the active and inactive calls. The calls were made as follows: active = hit-call score of the fitted dose curve at least 0.9, where 1 is the maximum; inconclusive = response in the unintended direction; inactive = score below 0.9.

biological target: AR (gene 367) (UniProt P10275); assay: ACEA_AR_antagonist_80hr: ACEA Biosciences xCELLigence Real-Time Cell Analysis on Androgen Receptor Antagonism for Proliferation (AID 2283787);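 also: 22Rv1 human prostate cancer cells with growth followed by electrical impedance; hits lower the impedance growth signal relative to DMSO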
Sequence (P10275 whole entry, looked up): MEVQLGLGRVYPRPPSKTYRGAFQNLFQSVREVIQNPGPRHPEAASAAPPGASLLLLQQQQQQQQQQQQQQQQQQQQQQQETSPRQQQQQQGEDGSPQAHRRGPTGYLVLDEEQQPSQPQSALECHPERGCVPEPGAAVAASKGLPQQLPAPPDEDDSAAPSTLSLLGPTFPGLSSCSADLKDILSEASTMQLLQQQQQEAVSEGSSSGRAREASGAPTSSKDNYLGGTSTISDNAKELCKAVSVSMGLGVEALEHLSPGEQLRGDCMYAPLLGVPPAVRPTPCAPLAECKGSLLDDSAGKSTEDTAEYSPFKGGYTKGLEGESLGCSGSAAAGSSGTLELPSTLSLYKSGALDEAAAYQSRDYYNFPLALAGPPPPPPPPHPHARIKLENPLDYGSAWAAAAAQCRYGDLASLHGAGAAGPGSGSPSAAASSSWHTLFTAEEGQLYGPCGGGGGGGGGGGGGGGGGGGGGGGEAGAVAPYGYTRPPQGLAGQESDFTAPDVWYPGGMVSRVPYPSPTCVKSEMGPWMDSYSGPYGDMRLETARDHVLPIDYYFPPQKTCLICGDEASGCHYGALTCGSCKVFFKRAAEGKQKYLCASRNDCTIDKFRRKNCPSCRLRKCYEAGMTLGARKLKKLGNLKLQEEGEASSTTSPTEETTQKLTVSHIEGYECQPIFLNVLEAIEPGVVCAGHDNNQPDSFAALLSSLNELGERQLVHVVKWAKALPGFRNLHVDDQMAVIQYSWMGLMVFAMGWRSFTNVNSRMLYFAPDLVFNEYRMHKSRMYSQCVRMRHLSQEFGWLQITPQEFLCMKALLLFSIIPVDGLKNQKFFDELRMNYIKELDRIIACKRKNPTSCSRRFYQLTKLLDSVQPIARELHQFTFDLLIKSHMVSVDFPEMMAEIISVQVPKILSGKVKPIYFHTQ
Procedure, shortened: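 Growth-kinetic antagonist readout in 22Rv1 cells, taken 80 h after continuous compound exposure. Activity fitted as signal loss relative to DMSO negative control.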

Row | Structure (SMILES) | outcome | AC50
1 | O=C(c1ccccc1)c1ccccc1 | inactive | 
2 | CC(=O)Nc1ccc(O)cc1 | inactive | 
3 | CC(C)[C@@H]1CC[C@@H](C)C[C@H]1O |  | 480 nM (active)
4 | CCCCc1ccc2ccccc2c1S(=O)(=O)O | inactive | 
5 | CC(O)COc1ccccc1 (stereo unspecified) | inactive | 
6 | CCCCCCCCCC=CCC1CC(=O)OC1=O (stereo unspecified) | inactive | 
